40 compounds from PubChem BioAssay (EPA / NIEHS) can be followed below.

Active and inactive are the calls of the source. The calls were made as follows: active = hit-call score of the fitted dose curve at least 0.9, where 1 is the maximum; inactive = score below 0.9.

Read-out in this assay: CYP2C8 (gene 1558)
Put plainly: LTEA_HepaRG_CYP2C8: Life Technologies and Expression Analysis (LTEA) Assay for CYP2C8 using HepaRG (AID 2283483). The following applies: mRNA level, 48 h; actives raise or lower the signal. As to the method: LTEA_HepaRG is a cell based, multiplexed-readout assay that uses HepaRG, a human liver cell line, with measurements taken at 48 hours after chemical dosing on a 96-well plate.LTEA_HepaRG_CYP2C8 is one of 102 assay component(s) measured in the LTEA HepaRG cell culture assay. It is a marker of NR mediated metabolism.Data from the assay component LTEA_HepaRG_CYP2C8 was analyzed into 1 endpoint. This assay endpoint, LTEA_HepaRG_CYP2C8, was analyzed with bidirectional fitting relative to DMSO as the negative control and baseline of activity. Using a type of inducible reporter, measures of mRNA induction for gain or loss-of-signal activity can be used to understand regulation of transcription factor activity. To generalize the intended target to other relatable targets, this assay endpoint is annotated to the cyp intended target family, where the subfamily is xenobiotic metabolism.
A total of 1060 chemcials from the ToxCast library were tested in eight-point concentration-response experiments. Cell culture and cytotoxicity assays were conducted at Thermo Fisher Scientific's Custom Services facility (Madison, WI). A single lot of human HepaRG cells (Thermo Fisher Scientific, Frederick, MD) was used for the cell culture experiments. 96-well format collagen type I coated plates of human HepaRG cells were prepared using established methods. Briefly, cryopreserved HepaRG cells were thawed, plated at a density of approximately 100,000 cells/well in HepaRG Thaw, Plate, and General Purpose media (HPRG770, Thermo Fisher Scientific), and incubated for 48 hours. 0.5% DMSO was selected as vehicle control to balance the requisite need of DMSO in HepaRG cultures to maintain differentiation (for example, baseline metabolism, proportions of hepatocytes vs. cholangiocytes), while enabling further hepatic receptor pathway activation (for example, PXR and CAR) in response to chemical exposure. 48 hours after plating, the culture medium was replaced with HepaRG Serum-Free Incudtion Media. Cells were exposed to each test chemical in duplicate and maintained in CO2 incubators for another 48 hours. Chemical plates were thawed to room temperature and 200x concentrations of treatment groups were prepared. 8-point conentration-reponse curves were made with the highest exposure at 100 uM, followed by half-log dilutions, all in 0.5% DMSO. Each test plate contained variouse controls, induction positive controls (1mM phenobarbital), cytotoxicity positive controls ([…] aflatoxin B1), vehicle controls (0.5% DMSO), and total lysis controls (0.5% DMSO). Cell morphology images were taken using an Essen IncuCyte FLR automated microscope, with six 96-well plates imaged in about 24 minutes. Images were captured and exported and JPEG files. Spent culture media was transfered to black-well plates for the LDH assay, and remaining media was sorted at -80 C for later use. Cells were treated with RLT buffer and frozen until shipped for gene expression analysis. Total RNA was isolated from the cell suspension in 75 uL of Buffer RLT (Qiagen, Germantown, MD 20874) by Quintiles/Expression Analysis (Durham, NC) using a custom isolation procedure. Total RNA from each plate well was transferred to a preamplification plate. Fluidigm's 96.96 Dynamic ArrayTM (Fluidigm, Amsterdam, the Netherlands) technology was used for gene expression analyses by quantitative reverse transcription polymerase chain reaction (qRT-PCR, performed by Quintiles/Expression Analysis, Durham, NC)89. Standard TaqManTM Assays (Applied Biosystems/ThermoFisher Scientific, Foster City, CA) were used to assess the expression of 93 genes selected based on their selectivity and sensitivity to important hepatic receptors known to be modulated by environmental chemicals; importance in human hepatocyte functionality; and hepatotoxicity. […]
With `CC(O)CCO` (stereo not given), the compound was called inactive. Consider `O=C1CCCO1`, for which the call was inactive. With `CCOC(=O)[C@]1(c2ccccc2)Oc2ccccc2[C@@H]1N`, the result was inactive.

Regarding `CCN(CC)CCO`, the call was inactive.

In the case of `O=C(O)C1C2CCC(O2)C1C(=O)O` (stereo not given), the AC50 was 58.9 µM (active). For the compound `C[N+](C)(C)CC1CO1` (stereo not given), the outcome was inactive. The same measure, in the same setting: for `Nc1ccc(Oc2ccc(N)cc2)cc1` the value was “inactive”. On to `CCCCCCCCn1sccc1=O`, for which the AC50 was 85.9 µM (active). For the compound `Oc1ccc2ccc3cccc4ccc1c2c34`, the compound was called inactive.

Take `CCOc1cccc(C2(N3CCN(c4ccccc4)CC3)CCC(C)CC2)c1` (stereo not given): the result was inactive. On the same count and under the same terms, the entry for `CC(C)(C)OOC(=O)c1ccccc1` is “inactive”; for `Brc1ccc(Oc2ccccc2)cc1` it is “inactive”. For `O=[N+]([O-])C(Br)(CO)CO`, the outcome was inactive. Same read-out and setting: for `CN(C)c1ccc(C(=O)c2ccc(N(C)C)cc2)cc1` the value was “inactive”; for `CNC(=O)Oc1cccc2c1OC(C)(C)C2`, “inactive”. For the compound `c1ccc(C2CO2)cc1` (stereo not given), the compound was called inactive. Still for that read-out and setting: the entry for `CCCCCCCCCCCCCN1CC(C)OC(C)C1` (stereo not given) is “inactive”; for `c1ccc2c(c1)oc1ccccc12` it is “inactive”; for `Cc1ccc(N=C=O)cc1N=C=O` it is “inactive”. Turning to `ClC1=C(Cl)[C@]2(Cl)[C@H]3[C@H]([C@@H]4C=C[C@H]3C4)[C@@]1(Cl)C2(Cl)Cl`, the AC50 is 1.45 µM (active). Consider `O=C(Oc1ccc(Br)cc1)N1CCN2CCC1CC2`, for which the compound was classed as inactive. For the compound `CC(C)COC(=O)c1ccccc1C(=O)OCC(C)C`, the result was inactive.

On to `CC(C)N(Cc1ccccc1)C(=O)C(C)(C)C`, for which the AC50 was 10.4 µM (active).

`O=C(Nc1ccccc1)c1ccccc1I`: the outcome was inactive.

Regarding `Nc1cc(Cl)cc(C(=O)O)c1Cl`, the outcome was inactive. Same read-out and setting: the entry for `CO[C@@H]1[C@H](OC(=O)NC(=O)CCl)CC[C@]2(CO2)[C@H]1[C@@]1(C)O[C@@H]1CC=C(C)C` is “inactive”.

Turning to `CCC(C)c1ccc(O)cc1` (stereo not given), the result was inactive. With `Nc1ccc(N=Nc2ccccc2)cc1`, the AC50 is 17.3 µM (active). For `CS(=O)(=O)NC(=O)c1cc(Oc2ccc(C(F)(F)F)cc2Cl)ccc1[N+](=O)[O-]`, the concentration at half-maximal activity (AC50) was 1.76 µM (active). As to `Clc1ccc(C(c2ccc(Cl)cc2)C(Cl)(Cl)Cl)cc1`, the half-maximal activity concentration (AC50) was 12.5 µM (active). As for `Clc1ccccc1Cl`, the outcome was inactive. On the same count and under the same terms, for `Clc1ccc(Cl)c(Cl)c1` the value was “inactive”; for `CCN(CC)N=O`, “inactive”. Take `Nc1ccc(Cl)cc1N`: the concentration at half-maximal activity (AC50) is 25.1 µM (active). For the compound `CC(C)(C)OOC(C)(C)CCC(C)(C)OOC(C)(C)C`, the compound was called inactive. With `CCCCCOC(=O)c1ccccc1C(=O)OCCCCC`, the compound was classed as inactive. Take `Nc1ccc([N+](=O)[O-])cc1`: the outcome was inactive.

As to `COC(=O)Nc1nc2ccccc2[nH]1`, the outcome was inactive. Still for that read-out and setting: the entry for `c1ccc2c(c1)-c1cccc3cccc-2c13` is “inactive”; for `O=C(N[C@H](c1ccccc1)[C@@H]1CN2CCC1CC2)c1c(Cl)ccc(C(F)(F)F)c1Cl` it is “inactive”.
